Among all 310,000 compounds or so, about 14,000 (4.5%) showed an effect of 50% or more. The effect is printed as a negative number. Shown is part of a subset that was picked to be rich in strong results.
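Also: peak tail current of the secondary pulse compared with the same well before compound.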

Sequence of human ether-à-go-go-related gene (hERG) potassium channel (Q12809 whole entry, looked up): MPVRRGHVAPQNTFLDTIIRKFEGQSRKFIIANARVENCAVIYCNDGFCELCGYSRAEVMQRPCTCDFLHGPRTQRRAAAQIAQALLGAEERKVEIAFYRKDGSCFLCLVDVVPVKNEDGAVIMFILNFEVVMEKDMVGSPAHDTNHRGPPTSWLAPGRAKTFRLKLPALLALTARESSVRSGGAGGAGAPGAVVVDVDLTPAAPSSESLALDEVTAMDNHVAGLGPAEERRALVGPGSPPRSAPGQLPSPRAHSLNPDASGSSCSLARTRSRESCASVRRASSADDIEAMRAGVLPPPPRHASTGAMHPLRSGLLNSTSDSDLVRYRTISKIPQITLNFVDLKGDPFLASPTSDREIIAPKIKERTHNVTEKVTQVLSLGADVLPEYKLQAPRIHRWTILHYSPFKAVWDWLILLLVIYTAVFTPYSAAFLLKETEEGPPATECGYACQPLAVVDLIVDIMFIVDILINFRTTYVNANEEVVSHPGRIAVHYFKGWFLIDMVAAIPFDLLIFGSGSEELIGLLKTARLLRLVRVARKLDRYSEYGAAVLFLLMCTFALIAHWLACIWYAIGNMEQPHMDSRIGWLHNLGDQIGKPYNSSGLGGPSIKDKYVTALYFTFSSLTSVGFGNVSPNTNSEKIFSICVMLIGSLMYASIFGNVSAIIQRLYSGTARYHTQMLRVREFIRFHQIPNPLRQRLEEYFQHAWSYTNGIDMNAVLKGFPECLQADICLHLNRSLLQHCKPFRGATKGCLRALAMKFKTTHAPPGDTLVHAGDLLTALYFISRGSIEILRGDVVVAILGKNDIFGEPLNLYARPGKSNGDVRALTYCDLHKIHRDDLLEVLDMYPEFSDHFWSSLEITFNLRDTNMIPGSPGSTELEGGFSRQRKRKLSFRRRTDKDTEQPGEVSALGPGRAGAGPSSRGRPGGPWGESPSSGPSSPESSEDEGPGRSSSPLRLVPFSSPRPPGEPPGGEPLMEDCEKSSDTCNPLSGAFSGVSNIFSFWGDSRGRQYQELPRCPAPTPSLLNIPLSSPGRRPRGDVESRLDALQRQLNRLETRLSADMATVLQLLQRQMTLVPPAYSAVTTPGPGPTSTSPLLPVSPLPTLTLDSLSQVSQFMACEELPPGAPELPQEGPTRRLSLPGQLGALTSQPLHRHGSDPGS

This experiment addresses human ether-à-go-go-related gene (hERG) potassium channel (human, UniProt Q12809). As to the kind of experiment: primary screen, population patch clamp on CHO cells stably expressing hERG; higher = less effect of the substance.
Turning to `O=C(O)C(=O)O.c1ccc(OCCN2CCN(C(c3ccccc3)c3ccccc3)CC2)cc1`, the “hERG current change (%, negative = inhibition) at 10uM” value is reported as -14.6%.
The result for `O=C(Nc1ccccc1)NN(C(=O)CCl)c1ccccc1` reads 6.85%.
Regarding `COc1ccccc1N1CCN(c2ncnc3c2oc2ccccc23)CC1`, the “hERG current change (%, negative = inhibition) at 10uM” value was found to be 6.73%.
The result for `CCCN(CC(=O)Nc1ccccc1C)C(=O)c1ccc(C)c(S(=O)(=O)N2CCCCC2)c1` reads -11.3%; that for `CCN(CC)CCC(c1ccc(N(C)C)cc1)c1c(O)cc(OC)cc1OC` (stereo not shown), -0.431%; that for `O=C(NCC(c1cccs1)N1CCOCC1)c1cc(-c2ccc(F)cc2)nc2ccccc12` (stereo not shown), -55.9%.
For `O=C(Nc1ccccc1-c1nnn(CC(=O)N2CCc3ccccc3C2)n1)C1CCC1`, the “hERG current change (%, negative = inhibition) at 10uM” value is given as -52.8%.
As to `O=C(O)c1ccc(OCC(O)Cn2c3ccccc3c3ccccc32)cc1` (stereo not shown), the “hERG current change (%, negative = inhibition) at 10uM” value is on record as -18.5%.
The result for `COc1cc2cc(CN(Cc3cccnc3)C(=O)NCc3ccccc3)c(=O)[nH]c2cc1OC` reads -12.6%; that for `COc1ccc(-c2noc(CN(C(=O)c3c(-c4ccccc4Cl)noc3C)C(C)C)n2)cc1`, 14.8%.
Take `O=C(CCC1N=C2c3ccccc3N=C(SCc3ccc(Cl)cc3)N2C1=O)NCc1ccco1` (stereo not shown): the “hERG current change (%, negative = inhibition) at 10uM” value was -52%.
Consider `Cc1ccc(SCCC(=O)NCc2ccco2)cc1`, for which the “hERG current change (%, negative = inhibition) at 10uM” value was -3.96%.
The result for `O=C(CCNC(=O)N1CCn2c1nc1ccccc12)NCc1ccc(F)cc1` reads -6.29%.
For the compound `COc1ccc(NC(C)=O)cc1NS(=O)(=O)c1ccc2c(c1)OCCO2`, the “hERG current change (%, negative = inhibition) at 10uM” value came out at 21.4%.
Consider `O=C(Nc1ccc(N2CCCCC2)cc1)c1cccnc1Cl`, for which the “hERG current change (%, negative = inhibition) at 10uM” value was 13.4%.
Regarding `CC(C)n1cnnc1SCC(=O)Nc1cccc(S(=O)(=O)N(C)c2ccccc2)c1`, the “hERG current change (%, negative = inhibition) at 10uM” value was -12.4%.
In the case of `O=C(NCC1CCCO1)c1cccc(NC(=O)c2ccco2)c1` (stereo not shown), the “hERG current change (%, negative = inhibition) at 10uM” value is recorded as 0.813%.
As to `Cc1ccc(C(CNC(=O)c2ccc(Br)o2)N2CCN(C)CC2)cc1` (stereo not shown), the “hERG current change (%, negative = inhibition) at 10uM” value is -60.4%.
On to `O=C(O)C(=O)O.O=C(c1ccc(F)cc1)N1CCN(C2CCC(c3ccccc3)CC2)CC1` (stereo not shown), for which the “hERG current change (%, negative = inhibition) at 10uM” value is listed as -76%.
For `O=C(COC(=O)c1ccc(Br)o1)Nc1ccc(Br)cc1`, the “hERG current change (%, negative = inhibition) at 10uM” value is recorded as 19%.
In the case of `Nc1nc(NCc2ccco2)nc(N2CCN(Cc3ccccc3)CC2)c1[N+](=O)[O-]`, the “hERG current change (%, negative = inhibition) at 10uM” value was -41.9%.
The result for `Cn1c(CN2CCCCC2)nc2cc(NC(=O)c3cccc(Br)c3)ccc21` reads -63.3%; that for `CCOC(=O)COc1nc(Nc2ccccc2C)nc(N(C)C)n1`, 1.92%.
The result for `COc1ccc(N2CCN(C(=O)CCc3ccc(S(=O)(=O)NC(C)C)cc3)CC2)cc1` reads -7.82%.
Take `CSc1cccc(CN2CCCC(CNC(=O)c3ccc(F)cc3)C2)c1` (stereo not shown): the “hERG current change (%, negative = inhibition) at 10uM” value is on record as -74.1%.
The result for `CCOC(=O)N1CCN(Cc2nc(N)nc(Nc3ccc(Cl)cc3)n2)CC1` reads -72.4%.
Regarding `COc1cccc(C(c2sc3ncnn3c2O)N2CC(C)OC(C)C2)c1` (stereo not shown), the “hERG current change (%, negative = inhibition) at 10uM” value came to 0.441%.
The result for `CCOC(=O)C1(Cc2ccccc2C)CCCN(S(=O)(=O)CC)C1` (stereo not shown) reads 13.9%.

The values above are taken from paper PMC4336329 (PLoS ONE, 2015).
